# DRD3 antagonist: D3 dopamine receptor (human) antagonism. P35462. D3R cells, DiscoveRx beta-arrestin luminescence, antagonist mode; stronger effect = lower value. max response, negative = inhibition, %. hit rate 2.5% among 360,000; in the data active means max response below about -50%; inconclusive means no clear call, values can overlap the other calls; further: on the % scale 0 is the no-effect control and ±100 the full control effect
# Target sequence (P35462 whole entry, looked up): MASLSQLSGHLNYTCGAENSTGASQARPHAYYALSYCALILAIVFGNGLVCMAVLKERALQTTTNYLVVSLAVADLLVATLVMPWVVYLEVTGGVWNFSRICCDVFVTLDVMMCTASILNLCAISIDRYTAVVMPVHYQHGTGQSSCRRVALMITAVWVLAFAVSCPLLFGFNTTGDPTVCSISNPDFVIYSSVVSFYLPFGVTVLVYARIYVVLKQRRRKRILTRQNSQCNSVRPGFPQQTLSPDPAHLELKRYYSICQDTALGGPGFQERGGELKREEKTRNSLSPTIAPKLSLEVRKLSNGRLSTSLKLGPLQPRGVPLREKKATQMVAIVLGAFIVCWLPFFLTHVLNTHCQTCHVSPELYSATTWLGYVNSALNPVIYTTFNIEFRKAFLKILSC
#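 Cells expressing the human receptor were seeded at 1500 cells/well, incubated overnight at 37 degrees C in 5% CO2, then exposed to library compounds with dopamine controls for 90 minutes at 37 degrees C before luminescent detection.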
# B2AR arrestin: recruits beta-arrestin to the human beta2-adrenergic receptor. hit rate 0.02% among 330,000. P07550. Potency, µM (series often up to 46.1 µM), inactives show top-dose activation, actives largely listed as activators. beta-arrestin recruitment to beta2AR, cell-based reporter;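 further: potency means the concentration at half of the fitted maximal effect; 0% = DMSO controls and full agonism = EC100 isoproterenol or metaproterenol; nearly all actives have a fitted effect of over 65% in size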
# mIDH1 inhibitor: human IDH1 R132H inhibition; O75874; IDH1-R132H enzyme, NADPH consumption, diaphorase/resazurin fluorescence; Potency, µM (doses to about 76.6 µM), for inactives: at the highest dose activity change, negative = inhibition, most hits filed as inhibitors; hit rate 0.093% among 390,000; AID 602179; further: potency means the concentration at half of the fitted maximal effect; on the % scale 0 is the no-effect control and ±100 the full control effect; nearly all actives have a fitted effect of over 65% in size
#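 IDH1-R132H (0.5 ug/mL dispensed) in pH 7.5 Tris buffer was preincubated 30 min with compound, then given a substrate mix of 0.016 mM NADPH and 2 mM alpha-KG for 80 min at room temperature; remaining NADPH was read by diaphorase/resazurin fluorescence.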
# a7 integrin act: activates integrin-mediated alleviation for muscular dystrophy; AID 624291; alpha7betagal myoblasts, beta-gal FDG fluorescence, 48 h; Potency, µM (doses to about 38.3 µM), without a hit: at the top dose activation, hits mostly activators; hit rate 0.064% among 350,000;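 further: potency means the concentration at half of the fitted maximal effect; 100% = response of the positive control SU9516; nearly all actives have a fitted effect of over 60% in size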
#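 alpha7betagal+/- myoblasts (passage 13, 250/well) treated 48 h at 37C with compounds at 1:260 dilution of DMSO stock. Lysed, then beta-galactosidase activity read as FDG fluorescence (ex 480/em 540) after 30 min, with pre-read for autofluorescence.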
# D3 ag: activates the human D3 dopamine receptor. P35462. D3R DiscoveRx beta-arrestin cells, luminescence, 90 min. max activation, %. hit rate 0.58% among 410,000. AID 652048; in the data active means max activation above about 30%; further: 0% is about no effect
#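 Agonist-mode cell screen: cells plated at 1500/well and incubated overnight at 37 °C, then exposed to library compounds for 90 min at 37 °C. Detection reagent was added for 30–60 min at room temperature, and luminescence was read.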
# * = called active by the depositor; ? = inconclusive; / = no result shown; [ ] = remark or other dose. Shown are actives, neighbours in structure and some others; about 2.9% of the full set was active somewhere. Unless noted, the call rests on the fitted dose curve; in most records, active means well fitted curve in the direction sought with a large enough effect; inconclusive means small, poorly fitted or top-dose-only effect, or another doubt; inactive means no such curve, though single readings can be large; an effect the other way counts as inactive or inconclusive.
SMILES,DRD3 antagonist,B2AR arrestin,mIDH1 inhibitor,a7 integrin act,D3 ag
COc1ccc(C(=S)N2CCN(C)CC2)cc1,-74*,0%,6%,-8%,2
Oc1ccc(CNc2cccc(C(F)(F)F)c2)c2cccnc12,/,1%,/,/,/
Cc1ccc(S(=O)(=O)NCCCN2CCOCC2)cc1C,-67*,0%,-2%,8%,-1
Cc1ccc(C)c(N2CCN(C(=O)CCCOc3cc(=O)n(C)c4ccccc34)CC2)c1,30,0%,2%,0%,79*
CNS(=O)(=O)c1cc(-c2nn3c(C)nnc3c3ccccc23)ccc1C,/,/,-5%,/,2
CC(C)Oc1cccc(C(=O)C2CCCN(Cc3cnc(N4CCCC4)s3)C2)c1 (configuration not stated),-83*,0%,0%,-10%,-18
Cc1cc(C)cc(-n2c(C)cc(/C=C3\C(=N)N4N=C(CC(C)C)SC4=NC3=O)c2C)c1,-2,-1%,-3%,18%,4
COCCn1c(=S)[nH]c2cc(C(=O)NCc3ccccc3)ccc2c1=O,-66*,/,4%,-3%,-6
COc1ccc(C(c2nnnn2C(C)(C)C)N2CCN(C/C=C/c3ccccc3)CC2)cc1 (configuration not stated),-67*,/,/,/,-14
CC1(C)CC(=O)C=C(Nc2ccc(C(=O)O)c(O)c2)C1,-15,-1%,-16%,10µM*,6
CCCn1nnc(NC(=S)NC(=O)c2ccccc2OC)n1,-22,0%,-6%,?,-2
CCC(=O)N1CCc2cc(S(=O)(=O)CCC(=O)N3CCN(c4ccccc4Cl)CC3)ccc21,/,/,-4%,/,3
CC(C)C1Cc2[nH]c(=S)[nH]c(=O)c2C(c2ccc(Cl)cc2)O1 (configuration not stated),21,/,/,/,8
O=c1cc(-c2ccccc2)c2cc3c(cc2[nH]1)OCCO3,15,0%,6%,8%,1
CCCN(CCC)CCNC(=O)CCC(=O)Nc1ccc2nc(N3CCOCC3)cc(C)c2c1,-66*,0%,4%,?,-43
O=C1CCCC2=C1C(c1cccs1)Nc1ccc3ncccc3c12 (configuration not stated),14,0%,4%,20%,7
O=C(O)c1cc(O)c2c(c1)[C@@H]([C@H]1c3cc(C(=O)O)cc(O)c3C(=O)c3c(O[C@@H]4O[C@H](CO)[C@@H](O)[C@H](O)[C@H]4O)cccc31)c1cccc(OC3O[C@H](CO)[C@@H](O)[C@H](O)[C@H]3O)c1C2=O (some centres not stated),-56*,0%,9%,/,0
Cc1cc(-c2ccc(S(=O)(=O)Nc3ccc(Cl)cc3C)cc2)on1,/,/,10%,/,2
Cc1[nH]n2c(=O)c3c(nc2c1-c1ccc(Cl)cc1)CCC3,-87*,0%,-1%,-12%,-13
CCOc1ccccc1N1CCN(Cc2cccc(OC)c2OC)CC1,-89*,0%,4%,15%,-2
Cc1c(CC(=O)N2CCC(C(N)=O)CC2)c(=O)oc2cc3c(cc12)CCC1(CCCCC1)O3,74,0%,-1%,14%,45*
COc1cc(S(=O)(=O)N2CCN(C)CC2)ccc1Cl,-87*,-1%,6%,32%,0
O=C(NCCN1CCC(n2c(=O)[nH]c3ccccc32)CC1)c1cc(F)cc(F)c1,-101*,/,/,/,-11
CCCC(=O)c1ccc(OCc2cn(CC(=O)c3ccc(O)cc3)nn2)cc1,-18,/,5%,0%,-20
CCn1c(SCc2ccccc2Cl)nc(=O)c2c(C(=O)OC)cc(C3CC3)nc21,/,/,-29%,/,-6
SMILES,DRD3 antagonist,B2AR arrestin,mIDH1 inhibitor,a7 integrin act,D3 ag
O=c1[nH]c2ccccc2n1CCCN1CCCCC1,-61*,0%,4%,11%,-16
Cc1sc2ncnc(OCC(=O)NCc3cccs3)c2c1C,-83*,0%,0%,-23%,7
CCOC(=O)c1cnn(-c2ccccc2)c1NC(=O)C(F)(F)C(F)(F)C(F)(F)F,-68*,0%,2%,-9%,-4
CCc1ccc2c(CN3CCc4cc(OC)c(OC)cc4C3)cc(=O)oc2c1,-20,0%,2%,-7%,31*
O=C(CSc1nc(O)c(C(c2ccccc2)c2ccccc2)c(=O)[nH]1)N1CCOCC1,-62*,0%,-2%,0%,-18
CC1CCN(C(=O)c2cc(S(=O)(=O)N3CCOCC3)ccc2N2CCCC2)CC1,7,0%,7%,34%,-1
O=C(CN1CCN(c2ccccc2F)CC1)c1ccc2cc[nH]c2c1,-63*,-1%,1%,-6%,-3
COc1cc(OC)c(OC)cc1CN1CCCC(C(=O)c2ccc3c(c2)OCO3)C1 (configuration not stated),-93*,0%,10%,-16%,-18
CSCC[C@H](NC(=O)c1ccc(Cl)c([N+](=O)[O-])c1)c1nc2ccccc2[nH]1,-95*,0%,-3%,-24%,-30
CCCCn1nnnc1C(c1ccc(OC)cc1)N1CCN(C/C=C/c2ccccc2)CC1 (configuration not stated),-107*,/,/,/,-19
O=C(NC1CC2CCCC(C1)N2Cc1ccccc1)c1cccc(F)c1 (configuration not stated),-106*,0%,-2%,-22%,-19
Cc1ccc(-n2nc(CO)c(C(=O)NCCCc3ccccc3)n2)cc1C,/,/,-3%,/,-20
COc1ccc(C)cc1NC(=O)CNC(=O)c1sc2ccccc2c1Cl,-9,0%,7%,-46%,0
O=C(CN1C(=O)COc2ccccc21)NCCN1CCC(Cc2ccccc2)CC1,-57*,0%,-3%,-43%,-29
Cc1ccc(OCCC(=O)N(CCC(C)C)c2c(N)n(Cc3ccccc3)c(=O)[nH]c2=O)cc1,13,0%,8%,29%,6
Cc1cccc(OCCCCCN2CCOCC2)c1,?,0%,6%,2%,-10
Cc1ccc(Cn2c(CNS(=O)(=O)c3c(C)cc(C)cc3C)nc3cccnc32)cc1,/,/,25%,/,-11
COc1ccc(C(=O)Nc2nc3n(n2)C(c2ccc(Cl)cc2)C=C(c2ccccc2)N3)cc1OC (configuration not stated),/,/,5%,/,5
COc1ccccc1NC(=O)Nc1nc(C(N)CCc2ccccc2)cs1 (configuration not stated),-96*,/,/,/,-17
COc1ccc(-c2onc(C)c2C)cc1S(=O)(=O)N(C)Cc1ccccc1,/,/,5%,/,2
Cc1ccc(-c2cnc(C(O)c3c(C)cccc3C)[nH]2)cc1 (configuration not stated),-55*,/,/,/,-12
Cc1nn(CCC(=O)NNC(=S)NCC(C)C)c(C)c1Br,-104*,9%,6%,-8%,-53

# Screening results from PubChem.
